PubChem BioAssay (NCATS)
“And” between values parts separate entries of the source, which are not always exact repeats. Identical values can stand only once. Inconclusive results are not listed. The source made the active and inactive calls. The call rests on the fitted dose curve; in most records, active means well fitted curve in the direction sought with a large enough effect; inconclusive means small, poorly fitted or top-dose-only effect, or another doubt; inactive means no such curve, though single readings can be large; an effect the other way counts as inactive or inconclusive.

Tests used:
[1] = molecular target: Cellular tumor antigen p53 (Homo sapiens) (UniProt P04637); assay: Primary qHTS for small molecule compounds that upregulate eGFP-tagged delta133p53alpha (in N-terminal) cells. (AID 2060322); details: NCI-H358 eGFP-delta133p53alpha fluorescence, 24 h; activation: hits give high values; further: nearly all actives have a fitted effect of over 75% in size; further: potency means the concentration at half of the fitted maximal effect;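 on activation: cells pre-induced with doxycycline then dosed without doxycycline; series mostly up to about 56 µM; 0% = DMSO vehicle and 100% = reference activator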
Outline: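 NCI-H358 cells pre-induced 24 h with 10 ng/ml doxycycline for eGFP-delta133p53alpha, plated dox-free and exposed 24 h at 37C to titrated compounds. Fixed, Hoechst-stained; gated GFP peak intensity by laser scanning cytometry, normalized to DMSO (0%) and 57.5 uM 5-azacytidine (100%).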

[2] = molecular target: Aldehyde dehydrogenase, mitochondrial (Homo sapiens) (UniProt P05091); assay: qHTS for Inhibitors of the Aldehyde Dehydrogenase Family (ALDH2) Primary screen (AID 2061308);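 further: plate controls were vehicle for no effect and reference inhibitor for full effect; nearly all actives have a fitted effect of over 55% in size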
[3] = molecular target: Retinaldehyde dehydrogenase 3 (Homo sapiens) (UniProt P47895); assay: qHTS for Inhibitors of the Aldehyde Dehydrogenase Family (ALDH1A3) Validation screen (AID 2061312); further: on the % scale 0 is the no-effect control and ±100 the full control effect; nearly all actives have a fitted effect of over 45% in size
[4] = molecular target: Retinaldehyde dehydrogenase 3 (Homo sapiens) (UniProt P47895); assay: qHTS for Inhibitors of the Aldehyde Dehydrogenase Family (ALDH1A3) Primary screen (AID 2061315);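 further: plate controls were DMSO vehicle for no effect and reference inhibitor for full effect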
[5] = BET inhibitor-based combinations targeting novel dependencies in MECOM-rearranged (r) AML: OCI-AML3 cell line (AID 2202232); details: Potency: OCI-AML3 viability; further: nearly all actives have a fitted effect of over 35% in size; further: potency means the concentration at half of the fitted maximal effect
Outline: (§1)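 Viability of cells (500 per well) is scored by luminescent CellTiter-Glo at 48 hr post-dosing. Eleven-point titrations are normalized to DMSO and empty controls and reduced to AUC values.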

[6] = BET inhibitor-based combinations targeting novel dependencies in MECOM-rearranged (r) AML: MV-4-11 cell line (AID 2202233); further: nearly all actives have a fitted effect of over 45% in size; further: potency means the concentration at half of the fitted maximal effect
Outline: (§2)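 Using pin-tool transfer, drugs were added in 11 doses to cells (500/well), incubated 48 hr, and assessed with CellTiter-Glo. Z-AUC is a mean-centring transformation applied separately to each screened line.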

[7] = BET inhibitor-based combinations targeting novel dependencies in MECOM-rearranged (r) AML: UCSD-AML1 cell line (AID 2202235); further: nearly all actives have a fitted effect of over 40% in size; further: potency means the concentration at half of the fitted maximal effect
Outline: as §2

[8] = BET inhibitor-based combinations targeting novel dependencies in MECOM-rearranged (r) AML: SET-2 cell line (AID 2202231); details: SET-2 AML cells viability, CellTiter-Glo luminescence, 48 h; viability: hits give low values, concentration not given here; further: nearly all actives have a fitted effect of over 35% in size; further: potency means the concentration at half of the fitted maximal effect;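 on viability: plate controls were DMSO treated cells for no effect and wells without cells for full effect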
Outline: as §1

[9] = BET inhibitor-based combinations targeting novel dependencies in MECOM-rearranged (r) AML: HNT-34 cell line (AID 2202234);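 further: plate controls were vehicle wells for no effect and cell-free wells for full effect; nearly all actives have a fitted effect of over 35% in size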
Outline: as §2

[10] = BET inhibitor-based combinations targeting novel dependencies in MECOM-rearranged (r) AML: AML-191 cell line (AID 2202236; further: nearly all actives have a fitted effect of over 35% in size; further: potency means the concentration at half of the fitted maximal effect)
Outline: as §1

Sequence of Cellular tumor antigen p53 (Homo sapiens) (P04637 whole entry, looked up): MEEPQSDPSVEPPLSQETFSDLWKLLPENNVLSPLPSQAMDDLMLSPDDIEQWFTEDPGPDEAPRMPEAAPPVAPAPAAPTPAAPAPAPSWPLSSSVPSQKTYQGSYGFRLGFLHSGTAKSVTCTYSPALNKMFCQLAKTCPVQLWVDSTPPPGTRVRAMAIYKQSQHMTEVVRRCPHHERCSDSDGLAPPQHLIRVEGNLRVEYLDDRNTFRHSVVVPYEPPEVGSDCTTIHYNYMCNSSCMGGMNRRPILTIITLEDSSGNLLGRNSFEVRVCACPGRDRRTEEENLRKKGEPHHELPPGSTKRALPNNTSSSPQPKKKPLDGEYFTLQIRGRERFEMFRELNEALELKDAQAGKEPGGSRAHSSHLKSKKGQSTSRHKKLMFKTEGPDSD

CNC(=O)N1N=C(c2ccc(N)cc2)c2cc3c(cc2CC1C)OCO3 (configuration not stated)
inactive: activation [1] 34.7% | Potency [2] | Potency [3] | Potency [4]

Cc1ccc2c(c1)[C@H]1CN(C)CC[C@H]1N2C(=O)CSc1nnnn1-c1ccc(Cl)cc1
inactive: activation [1] -6.68% | Potency [2] | Potency [3] | Potency [4]

CN(C)c1cc2c(cc1Sc1nc3c(N)nccc3n1CCNCC(C)(C)C)OCO2
active: Potency [5] 1180 nM | Potency [6] 662 nM | Potency [7] 1320 nM
inactive: activation [1] 5.25% | Potency [2] | Potency [3] | Potency [4]

CC1CCCC(O)CC(=O)Cc2cc(O)cc(O)c2C(=O)O1 (configuration not stated)
inactive: activation [1] 7.63% | Potency [2] | Potency [4]

c1ccc([C@@H]2C[C@H]2NC2CCNCC2)cc1
inactive: activation [1] 13.8% | Potency [2] | Potency [4]

CC1CCCCCC(=O)c2c(O)cc(O)cc2CC(=O)O1 (configuration not stated)
inactive: activation [1] -18.3% | Potency [2] | Potency [4]

CCN(CC)C(=O)c1ccc(C2=CC3(CCNCC3)Oc3cccc(O)c32)cc1
inactive: activation [1] -5.25% | Potency [2] | Potency [3] | Potency [4] | viability [8] 99.6% | Potency [9] | Potency [7] | Potency [10]

CCC(C)(O)C1(C(=O)O)COC(=O)C1 (configuration not stated)
inactive: activation [1] 6.25% | Potency [2] | Potency [4]

COC1CC(O[C@H]2CC[C@]3(C=O)C4CC[C@]5(C)[C@@H](C6=CC(=O)OC6)CC[C@]5(O)[C@@H]4CC[C@@H]3C2)OC(C)C1O[C@@H]1O[C@H](CO)[C@@H](O[C@@H]2O[C@H](CO)[C@@H](O)[C@H](O)[C@H]2O)[C@H](O)[C@H]1O (some centres not stated)
inactive: Potency [2] | Potency [4]
active: Potency [1] 3210 nM

CC1=C2C[C@H]3[C@@H](CC=C4C[C@@H](O)CC[C@@]43C)[C@@H]2CC[C@]12O[C@@H]1C[C@H](C)CN[C@H]1[C@H]2C
inactive: activation [1] 2.39% | Potency [2] | Potency [3] | Potency [4] | viability [8] 113% | Potency [5] | Potency [6] | Potency [9] | Potency [7]

COc1c(C(C)C)cc2c(c1O)[C@@]1(C(=O)O)CCCC(C)(C)C1CC2 (some centres not stated)
inactive: activation [1] -13% | Potency [2] | Potency [4]

CCNC(=O)CC1N=C(c2ccc(Cl)cc2)c2cc(OC)ccc2-n2c(C)nnc21 (configuration not stated)
inactive: activation [1] -24.1% and -15% and -22.4% | Potency [2] | Potency [3] | Potency [4]
active: Potency [7] 9340 nM | Potency [10] 13200 nM

Cc1sc2c(c1C)C(c1ccc(Cl)cc1)=N[C@@H](CC(N)=O)c1nnc(C)n1-2
active: Potency [8] 372 nM | Potency [5] 105 nM | Potency [6] 83.3 nM
inactive: activation [1] 10% | Potency [2] | Potency [3] | Potency [4]

Cc1ccccc1C1=CCN(C)CC1
inactive: activation [1] 1.67% | Potency [2] | Potency [4]

CC(C)[C@H](NC(=O)c1nn(Cc2ccc(F)cc2)c2ccccc12)C(N)=O
inactive: activation [1] -6.68% | Potency [2] | Potency [4]

CC[C@H]1/C=C\C=C/C[C@@H](C)[C@H](O)[C@@](C)(O)C(=O)[C@@H](C)[C@H](O)[C@@H](C)C(=O)[C@@H](C)[C@H](O)[C@@H](C)/C=C\C(=O)O[C@@H]2[C@H](C)[C@H](CC1)O[C@]1(CC[C@H](C)[C@H](C[C@@H](C)O)O1)[C@H]2C
inactive: activation [1] 26.3% | Potency [2] | Potency [3] | Potency [4]
active: Potency [8] 4170 nM | Potency [6] 26.3 nM | Potency [10] 1180 nM

CC(=O)OC[C@]12C[C@H](OC(=O)CC(C)C)C(C)=C[C@H]1O[C@@H]1[C@H](O)C[C@@]2(C)[C@]12CO2
active: Potency [1] 3700 nM
inactive: Potency [2] | Potency [4]

CN1[C@H]2C[C@H](OC(=O)[C@H](CO)c3ccccc3)C[C@@H]1[C@@H](O)C2
inactive: activation [1] 1.67% | Potency [2] | Potency [4]
